Experimental data taken from PubChem BioAssay (NCI).
This is part of a sample that, as a whole, favours compounds with a hit. Of some 83,000 tested, about 20% had one in any assay.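 Step 1: grow cells in 96-well plates. Step 2: add test compound at a single concentration. Step 3: incubate 48 h. Step 4: record percent growth.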

What was measured:
Test in all cases: NCI-60 one-dose screen, 48 h (100 = growth as untreated, 0 = no growth, -100 = all killed)
Settings in all cases: 10 µM unless noted; active means growth percent below 10; inactive means the rest
NCI-H23 lung = tested on: NCI-H23 lung
NCI-H226 lung = tested on: NCI-H226 lung
NCI-H322M lung = tested on: NCI-H322M lung
HOP-62 NSCLC = tested on: HOP-62 NSCLC
NCI-H460 lung = tested on: NCI-H460 lung
HOP-92 NSCLC = tested on: HOP-92 NSCLC
NCI-H522 lung = tested on: NCI-H522 lung
A549/ATCC NSCLC = tested on: A549/ATCC NSCLC
786-0 renal = tested on: 786-0 renal
COLO 205 colon = tested on: COLO 205 colon
DU-145 prostate = tested on: DU-145 prostate
K-562 leukemia = tested on: K-562 leukemia
MALME-3M melanoma = tested on: MALME-3M melanoma
MDA-MB-231 breast = tested on: MDA-MB-231 breast
RXF 393 renal = tested on: RXF 393 renal
SF-268 CNS = tested on: SF-268 CNS
SF-295 CNS = tested on: SF-295 CNS
SF-539 CNS = tested on: SF-539 CNS
UACC-257 melanoma = tested on: UACC-257 melanoma
M14 melanoma = tested on: M14 melanoma

Measured: growth

Nc1cccc(-c2nc3sccn3c2-c2ccnc(NCCCNS(=O)(=O)c3cccc4ccccc34)n2)c1
inactive: NCI-H23 lung 44.3% | NCI-H226 lung 29.8% | NCI-H322M lung 63.5% | HOP-62 NSCLC 64.3% | NCI-H460 lung 35.5% | HOP-92 NSCLC 92.4% | NCI-H522 lung 34.9% | A549/ATCC NSCLC 39.2% | 786-0 renal 53.9% | COLO 205 colon 24.1% | DU-145 prostate 47.9% | K-562 leukemia 22.6% | MALME-3M melanoma 62.2% | MDA-MB-231 breast 39.5% | RXF 393 renal 57.4% | SF-268 CNS 49.2% | SF-295 CNS 38.3% | SF-539 CNS 65.9% | UACC-257 melanoma 47.9% | M14 melanoma 43.8%

Oc1ccccc1/C=N/NC(=S)NC1CC2C=CC1C2 (stereo not given)
inactive: NCI-H23 lung 56.3% | NCI-H226 lung 107% | NCI-H322M lung 83.1% | HOP-62 NSCLC 85.6% | NCI-H460 lung 16.6% | HOP-92 NSCLC 82.4% | NCI-H522 lung 60.3% | A549/ATCC NSCLC 69.9% | 786-0 renal 83.4% | COLO 205 colon 108% | DU-145 prostate 88.7% | K-562 leukemia 33.3% | MALME-3M melanoma 102% | MDA-MB-231 breast 84.2% | RXF 393 renal 68.3% | SF-268 CNS 67.8% | SF-295 CNS 85% | SF-539 CNS 93.8% | UACC-257 melanoma 76.8% | M14 melanoma 47.7%

Nc1cccc(Cl)c1N
inactive: NCI-H23 lung 85.2% | NCI-H226 lung 101% | NCI-H322M lung 99.5% | HOP-62 NSCLC 108% | NCI-H460 lung 101% | HOP-92 NSCLC 106% | NCI-H522 lung 71.1% | A549/ATCC NSCLC 109% | 786-0 renal 110% | COLO 205 colon 104% | DU-145 prostate 117% | K-562 leukemia 102% | MALME-3M melanoma 116% | MDA-MB-231 breast 99.3% | RXF 393 renal 121% | SF-268 CNS 104% | SF-295 CNS 118% | SF-539 CNS 90.4% | UACC-257 melanoma 113% | M14 melanoma 104%

COc1ccc(-c2nc(N3CCCC3=O)sc2Br)cc1OC
inactive: NCI-H23 lung 95.7% | NCI-H226 lung 93.8% | NCI-H322M lung 96.6% | HOP-62 NSCLC 103% | NCI-H460 lung 108% | HOP-92 NSCLC 113% | NCI-H522 lung 89.1% | A549/ATCC NSCLC 96.8% | 786-0 renal 97.5% | COLO 205 colon 112% | DU-145 prostate 114% | K-562 leukemia 94% | MALME-3M melanoma 111% | MDA-MB-231 breast 93.7% | RXF 393 renal 89.9% | SF-268 CNS 104% | SF-295 CNS 93.5% | SF-539 CNS 96.9% | UACC-257 melanoma 98.5% | M14 melanoma 116%

O=C(NNC(=O)N1c2ccccc2C=Cc2ccccc21)c1ccccc1
inactive: NCI-H23 lung 101% | NCI-H226 lung 113% | NCI-H322M lung 107% | HOP-62 NSCLC 114% | NCI-H460 lung 106% | HOP-92 NSCLC 103% | NCI-H522 lung 94% | A549/ATCC NSCLC 103% | 786-0 renal 103% | COLO 205 colon 112% | DU-145 prostate 107% | K-562 leukemia 101% | MALME-3M melanoma 117% | MDA-MB-231 breast 111% | RXF 393 renal 106% | SF-268 CNS 98.4% | SF-295 CNS 95.7% | SF-539 CNS 102% | UACC-257 melanoma 108% | M14 melanoma 110%

CN(C)c1oc(C2OC2c2ccccc2)nc1C#N (stereo not given)
inactive: NCI-H23 lung 95.2% | NCI-H226 lung 80.7% | NCI-H322M lung 81.6% | HOP-62 NSCLC 75.6% | NCI-H460 lung 109% | HOP-92 NSCLC 79% | NCI-H522 lung 87.7% | A549/ATCC NSCLC 90.8% | 786-0 renal 102% | COLO 205 colon 94.5% | DU-145 prostate 107% | K-562 leukemia 106% | MALME-3M melanoma 95.9% | MDA-MB-231 breast 87.3% | RXF 393 renal 86.7% | SF-268 CNS 95.7% | SF-295 CNS 98.8% | SF-539 CNS 104% | UACC-257 melanoma 83% | M14 melanoma 104%

O=C(Nc1ccncc1)C(=O)c1cn(S(=O)(=O)c2ccc(Oc3ccccc3)cc2)c2ccccc12
inactive: NCI-H23 lung 77.5% | NCI-H226 lung 103% | NCI-H322M lung 94.4% | HOP-62 NSCLC 88% | NCI-H460 lung 72.1% | HOP-92 NSCLC 71.6% | NCI-H522 lung 87.4% | A549/ATCC NSCLC 71.8% | 786-0 renal 89.2% | COLO 205 colon 107% | DU-145 prostate 96.8% | K-562 leukemia 81.5% | MALME-3M melanoma 84.9% | MDA-MB-231 breast 68.9% | RXF 393 renal 110% | SF-268 CNS 109% | SF-295 CNS 60% | SF-539 CNS 96.5% | UACC-257 melanoma 103% | M14 melanoma 102%

COC(=O)C1CCCN1C(=O)[C@@H]1CCCN1C(=O)[C@H](Cc1c[nH]c2ccccc12)NC(=S)Nc1cc(C(F)(F)F)cc(C(F)(F)F)c1 (stereo not given in full)
inactive: NCI-H23 lung 69% | NCI-H226 lung 75.7% | NCI-H322M lung 74.7% | HOP-62 NSCLC 80.2% | NCI-H460 lung 22.3% | HOP-92 NSCLC 17% | NCI-H522 lung 46% | A549/ATCC NSCLC 37.1% | 786-0 renal 37.6% | COLO 205 colon 66.5% | DU-145 prostate 52.5% | K-562 leukemia 38.3% | MALME-3M melanoma 81.7% | MDA-MB-231 breast 14.4% | RXF 393 renal 43.7% | SF-268 CNS 51.5% | SF-295 CNS 25.1% | SF-539 CNS 55.4% | UACC-257 melanoma 62.4% | M14 melanoma 60.9%
